Bioassay records deposited in PubChem by several laboratories.
This is a sample that favours compounds with a hit; in the whole collection about 4.2% have one here.
ssDAF-12 act – S. stercoralis DAF-12 nuclear receptor activators, primary screen, cell-based, luminescence, HEK293, GRIP1 co-expression, lit1-tk-luc; activation, % at 6.8 µM; HEK293 ssDAF-12/GRIP1 lit1-tk-luc reporter; % of 3 µM dafachronic acid response; actives 1% (n = 370,000); AID 652126, 2013;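 active = activation above the mean over all tested compounds plus 3 SD, cut at about 0.9% in these data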
Wnt bcat act – Wnt/beta-catenin pathway activators, primary screen, cell-based, plate reader, single point | Wnt/beta-catenin reporter cell assay, activator | activation, % at 9.35 µM | actives 1.2% (n = 300,000) | AID 743398, 2014; in the data active = activation above about 30%, passing the limit was not always enough
hgDAF-12 ag – H. glycines DAF-12 receptor agonists, primary screen, cell-based, luminescence, HEK293, GAL4 fusion, UAS-luciferase; Nuclear hormone receptor DAF-12 (Heterodera glycines), GAL4 fusion; HEK293 GAL4-hgDAF12 UAS-luciferase reporter, agonist luminescence; normalized to butyrate control; activation, % at 6.8 µM; actives 1.8% (n = 370,000); AID 687014, 2013;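 active = activation above a cutoff set at the mean of all screened compounds plus 3 SD, cut at about 10% in these data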
DAX1 inh – DAX1 (NR0B1) inhibitors on StAR promoter, primary screen, cell-based, luminescence, SF-1 (NR5A1), full-length DAX-1. HEK293T StAR-luciferase reporter, SF-1/DAX-1 repression relief. actives 1.1% (n = 370,000). inhibition, % at 6.8 µM;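 active = inhibition above the mean over all tested compounds plus 3 SD, cut at about 3.6% in these data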;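 note: higher inhibition means more luminescence from relief of DAX-1 repression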
hcDAF-12 act – H. contortus DAF-12 nuclear receptor activators, primary screen, cell-based, luminescence, HEK293, lit1-tk-luc reporter | HEK293 hcDAF-12 lit1-tk-luc reporter; 0% DMSO, 100% Δ7-dafachronic acid | activation, % at 6.8 µM | actives 1.4% (n = 370,000) | AID 652067, 2013;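 active = activation above the mean of all tested compounds plus 3 SD, cut at about 5.5% in these data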
esBAF inh – Bmi1 luciferase reporter increase in mESCs, primary screen, esBAF inhibitor project, mouse ES cells, Bmi1 luciferase knock-in, single point | 24 h; 100% = twice the neutral-well signal | reporter increase, % at 12.5 µM | actives 2% (n = 350,000) | AID 602393, 2012; in the data active = activation above about 40%;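 note: a rise in the Bmi1 reporter signal indicates esBAF inhibition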
Of the large screens only hits and unclear results are named; the others gave an inactive call.

CN(c1ccc(NC(=O)Cc2c[nH]c3ccccc23)cc1)c1ccccn1	none (no result: esBAF inh)
CN1CCN(C(=O)C[C@H]2CC[C@H](NC(=O)Cc3ccccn3)[C@H](CO)O2)CC1	none (no result: ssDAF-12 act, Wnt bcat act, hgDAF-12 ag, DAX1 inh, hcDAF-12 act)
Cc1ccc(C)c(NC(=O)c2ccccc2NC(=O)C2CCCO2)c1 (stereo not given)	Wnt bcat act 60.2 (no result: esBAF inh)
CN(C)c1cccc(NC(=O)c2cccc3ccccc23)c1	ssDAF-12 act 1.2, hcDAF-12 act 6.5
C[C@@H](NC(=O)[C@@H]1[C@@H](CO)[C@@H]2Cn3c(ccc(-c4cccnc4)c3=O)[C@@H]2N1C)c1ccccc1	none (no result: ssDAF-12 act, Wnt bcat act, hgDAF-12 ag, DAX1 inh, hcDAF-12 act)
O=[N+]([O-])c1ccccc1N=NNc1ccccc1	ssDAF-12 act 1.6, esBAF inh 113
C[C@@H]1CN([C@H](C)CO)C(=O)c2cccc(NC(=O)Nc3ccccc3)c2O[C@@H]1CN(C)Cc1ccc2c(c1)OCO2	none (no result: ssDAF-12 act, Wnt bcat act, hgDAF-12 ag, DAX1 inh, hcDAF-12 act)
COc1ccc(NC(=O)Nc2cccc3c2O[C@H](CN(C)S(=O)(=O)c2ccccc2)[C@@H](C)CN([C@@H](C)CO)C3=O)cc1	none (no result: ssDAF-12 act, Wnt bcat act, hgDAF-12 ag, DAX1 inh, hcDAF-12 act)
COc1ccc(/C=N/Nc2ccccc2C(=O)O)cc1Cn1cc([N+](=O)[O-])cn1	ssDAF-12 act 1.1, esBAF inh 48
COc1ccccc1NNC(=O)c1cc(C(C)(C)C)nn1Cc1ccccc1	Wnt bcat act 54 (no result: esBAF inh)
CNC(=O)/C(C#N)=C/c1ccc(-c2ccc(Cl)cc2)o1	esBAF inh 80
Cc1ccccc1NC(=O)NCCc1c[nH]c2ccccc12	none
O=C1/C(=C\c2ccc(O)cc2)SC(=S)N1/N=C/c1ccc(O)cc1	Wnt bcat act 51 (no result: esBAF inh)
C[C@H]1CN([C@@H](C)CO)C(=O)c2cc(NS(=O)(=O)c3ccccc3)ccc2O[C@H]1CN(C)CC1CC1	none (no result: ssDAF-12 act, Wnt bcat act, hgDAF-12 ag, DAX1 inh, hcDAF-12 act)
OC(c1ccccc1)c1nc(-c2cccs2)cs1 (stereo not given)	esBAF inh 49
CC(=O)Nc1ccc(-c2cc(N)n(-c3ccccc3)n2)cc1	Wnt bcat act 44.4, hgDAF-12 ag 11.3, DAX1 inh 3.9 (no result: esBAF inh)
Cc1cc(C(=O)Nc2cccc3c2O[C@H](CN(C)Cc2ccc(C(=O)O)cc2)[C@H](C)CN([C@H](C)CO)C3=O)n(C)n1	none (no result: ssDAF-12 act, Wnt bcat act, hgDAF-12 ag, DAX1 inh, hcDAF-12 act)
CC(=O)Nc1ccc2c(c1)ncn2-c1ccc(C)cc1	Wnt bcat act 43 (no result: esBAF inh)
S=C(Nc1ccc2[nH]ccc2c1)NC1CCCCC1	esBAF inh 66
O=C(Cn1cnc2c(nnn2-c2cccc(Cl)c2)c1=O)N1CCOCC1	Wnt bcat act 56.4
CN(CC(=O)N1CCCCCC1)S(=O)(=O)c1ccccc1	esBAF inh 57
CCc1ccc2oc(-c3ccc(NC(C)=O)cc3)nc2c1	ssDAF-12 act 1.1, hgDAF-12 ag 11, hcDAF-12 act 5.8
COc1ccc(CCNC2CC(=O)N(CCc3ccccc3)C2=O)cc1OC (stereo not given)	Wnt bcat act 42
COc1ccc(NC(=O)Cc2cccs2)c(OC)c1	hgDAF-12 ag 10.5
O=C(O)COc1ccccc1/C=N/NC(=O)CSc1nnc(SCc2cccc3ccccc23)s1	none (no result: esBAF inh)
C[C@H](CO)N1C[C@H](C)[C@H](CN(C)S(=O)(=O)c2cccs2)Oc2c(NC(=O)C3CCOCC3)cccc2C1=O	none (no result: ssDAF-12 act, Wnt bcat act, hgDAF-12 ag, DAX1 inh, hcDAF-12 act)
C[C@H]1CCCCO[C@@H](CN(C)Cc2ccncc2)[C@@H](C)CN([C@@H](C)CO)C(=O)c2cc(NC(=O)Nc3ccc(C(F)(F)F)cc3)ccc2O1	none (no result: ssDAF-12 act, Wnt bcat act, hgDAF-12 ag, DAX1 inh, hcDAF-12 act)
COc1ccc(Oc2ccc(C(F)(F)F)cc2NC(=O)c2ccc(OC)cc2)cc1	none (no result: esBAF inh)
O=C(NCC(=O)N1CCCC1)c1cccs1	none (no result: esBAF inh)
COc1ccc(NC(=O)Nc2ccc3c(c2)[C@@H]2C[C@H](CC(=O)NC4CCCC4)O[C@H](CO)[C@@H]2O3)cc1	none (no result: ssDAF-12 act, Wnt bcat act, hgDAF-12 ag, DAX1 inh, hcDAF-12 act)
COC(=O)/C=C/c1sc2nc(C)cc(C)c2c1N=CN(C)C	hcDAF-12 act 5.6 (no result: esBAF inh)
